Only some compounds are listed: those with a hit (about 3.4% of all), similar ones and a draw of the others.
HSF1 inh – HSF1 inhibitors in luciferase reporter cells, primary screen, cell-based, NIH3T3, luminescence | NIH3T3-HGL HSE-luciferase, MG132-induced, luminescence 8 h; active compounds read low | 300,000 compounds, 0.77% hits | AID 2098, 2009 | activity change, negative = inhibition, % at 7.5 µM (by protocol);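 active = more than half of replicate wells show activity change below -50%, luminescence cut by over half; inconclusive = some wells, but at most half, below -50%; inactive = no replicate well below -50%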;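 note: luciferase reports HSF-1 transcriptional activity via heat shock element; 0% = median of DMSO wells and -100% = zero luminescence signal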
FXN GAA850 act – FXN promoter activators, primary screen, cell-based, luciferase luminescence, HEK293 lucGAA850. HEK293 lucGAA850 FXN promoter luciferase reporter, 24 h; percent of 10 µM SAHA response. activation, % at 6 µM. 360,000 compounds, 0.56% hits. AID 540364, 2011;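 active = activation above the average of all compounds screened plus 3 SD, cutoff fixed separately per campaign, cut at about 7.5% in these data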;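 note: 0% = DMSO wells and 100% = 10 µM SAHA wells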
SMARCA2 activ – SMARCA2 (BRM) function activators, primary screen, cell-based, luminescence, high throughput; MG213 cells, MMTV-luciferase reporter, dexamethasone, overnight; activation, % at 9.1 µM; 370,000 compounds, 1% hits; in the data active = activation above about 7.8%;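 note: 0% = vehicle wells and 100% = reference activator wells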
AI-2 QS modul – Vibrio harveyi AI-2 quorum sensing modulators, primary screen, JMH597 strain, luminescence/OD600 ratio | activity change, % at 7.5 µM | Vibrio harveyi JMH597 AI-2 luminescence/OD600 ratio, 9 h; active compounds read low; strain lacks LuxN and CqsS sensors; 0 = neutral-control median | 300,000 compounds, 0.4% hits; in the data active = activity change below about -75%, passing the limit was not always enough; inconclusive = no clear call, values can overlap the other calls;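 note: luminescence divided by OD600 gain over 9 h not by final OD600 alone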
HSP90 inh – HSP90 inhibitors, primary screen, cell lysate, luminescence | Heat shock protein HSP 90 (rabbit reticulocyte lysate; luciferase refolding) | Rabbit reticulocyte lysate, luciferase refolding luminescence, 3 h | inhibition, % at 5.6 µM | 290,000 compounds, 0.91% hits;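 active = inhibition above the screen-wide mean plus 3 SD, computed separately per campaign, cut at about 16% in these data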;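 note: 0% = DMSO wells and 100% = 60 µM geldanamycin wells; inhibitors lower the luminescence because luciferase stays unfolded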
PG9 binder – binders of HIV-1 gp120 antibody PG9, primary screen, biochemical, TR-FRET | TR-FRET gp120-PG9 antibody binding | inhibition, % at 6.7 µM | 360,000 compounds, 0.43% hits; in the data active = inhibition above about 8.5%
JMH597 growth rt – Vibrio harveyi growth inhibition, confirmation, counter-screen for AI-2 quorum sensing project, JMH597 strain, OD600 absorbance; 9 h; lacks LuxN and CqsS sensors; shares compounds with AI-2 QS modul; 750 compounds, 1% hits; AID 2726, 2010; growth inhibition, % at 7.5 µM;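 active = every replicate shows growth inhibition above 50%; inconclusive = at least half, but not all, replicates pass that cutoff; inactive = fewer than half of replicates pass it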
BB721 const-QS lum – luminescence inhibition in constitutive-on V. harveyi, confirmation, counter-screen for LuxS inhibitor project, strain BB721, luminescence readout; shares compounds with AI-2 QS modul; Vibrio harveyi BB721 luminescence, 9 h; inhibition, % at 7.5 µM; 750 compounds, 95% hits; AID 2727, 2010;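 active = inhibition above about 80% in every replicate, not just on average, limit read from the data; inconclusive = at least half of replicates past the limit, but not all; inactive = fewer than half of replicates past the limit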
BB721 growth rt – growth inhibition of V. harveyi BB721, confirmation, cytotoxicity control for AI-2 quorum sensing inhibitors, strain BB721, absorbance OD600; shares compounds with AI-2 QS modul; Vibrio harveyi BB721 growth, 9 h; growth inhibition, % at 7.5 µM; 750 compounds, 3% hits;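 active = every replicate shows growth inhibition above 50%; inconclusive = at least half but not all replicates above 50% inhibition; inactive = under half of replicates above 50% inhibition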
JMH597 AI-2 mod – Vibrio harveyi AI-2 signaling luminescence modulation – JMH597 strain, confirmation | 750 compounds, 97% hits | AID 2736, 2010 | shares compounds with AI-2 QS modul | Vibrio harveyi JMH597 AI-2 quorum sensing luminescence, 9 h; luxN and CqsS knockout, AI-2 only | inhibition, % at 7.5 µM;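 active = every replicate shows more than 75% inhibition of signal versus neutral control wells; inconclusive = half to three quarters of replicates exceed 75% inhibition; inactive = fewer than half of replicates exceed 75% inhibition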
Starred values were filed as active, the others as inactive; u = inconclusive; x = not tested or not shown.

SMILES	HSF1 inh	FXN GAA850 act	SMARCA2 activ	AI-2 QS modul	HSP90 inh	PG9 binder	JMH597 growth rt	BB721 const-QS lum	BB721 growth rt	JMH597 AI-2 mod
Clc1ccc(-c2nnc(CCc3ccccc3)o2)c(Cl)c1	35	2	6	-90*	0	0	19	97*	22	98*
CN1OC[C@@H]2CN[C@H](c3ccc(N4CCCCC4)cc3)C[C@@H]21	x	x	-3	x	x	-1	x	x	x	x
COc1cc2ccc(C=O)cc2cc1OC	x	2	-3	x	x	1	x	x	x	x
O=S1(=O)C=C(Oc2ccc3ccccc3c2)c2ccccc21	2	1	x	-83*	1	x	9	95*	-17	96*
O=C(C#Cc1ccccc1)NCc1ccccc1F	-4	2	3	-85*	-1	-2	16	94*	15	95*
CC1(c2ccc3c(c2)OCO3)NC(=O)N(CC(=O)NCCC2=CCCCC2)C1=O (stereo not drawn)	-1	-2	-2	-87*	3	-1	12	90*	22	95*
C=CCNC(=O)NC(=O)CN1C(=O)NC(c2ccccc2)(c2ccccc2)C1=O	-9	1	-2	-85*	3	0	-4	94*	-9	96*
Cc1ccc(-c2ccc(/C=C/C(=O)c3ccccc3)o2)cc1	55	5	0	2	-2	-2	x	x	x	x
O=C(NN=Cc1ccccc1Cl)c1ccc([N+](=O)[O-])cc1	x	-1	2	x	x	0	x	x	x	x
Cc1nn(-c2ccccc2)c(C)c1C(=O)OCC(=O)Nc1ccccc1	x	1	6	x	x	-2	x	x	x	x
CN1CC(=O)N(CC(=O)Nc2ccc(Cl)c(C(F)(F)F)c2)C1=O	-1	-3	1	-96*	-3	0	19	99*	13	99*
CCCCCn1nnnc1C1(C)CSCC(=O)N1Cc1ccco1 (stereo not drawn)	x	x	1	x	x	x	x	x	x	x
CCn1c2ccccc2c2nn(C)c(=N)nc21	-1	1	1	7	2	1	x	x	x	x
O=C(COc1ccccc1F)c1ccc(O)cc1O	13	-1	-2	17	0	3	x	x	x	x
C#CCNC(=O)C[C@H]1C[C@@]2(C(=O)OC)C(=C[C@H](C(C)C)O[C@@H]2C2CC2)N(CCCCCCCC)C1=O	x	x	-2	x	x	x	x	x	x	x
CC(C)(C)c1ccc(-c2nnc(SCC(=O)Nc3ccc(S(=O)(=O)Nc4nccs4)cc3)n2-c2ccc(Cl)cc2)cc1	x	x	1	x	x	x	x	x	x	x
CSc1ccc(Cl)c(C(=O)Nc2ccc(OCC(N)=O)cc2)c1	-4	0	-3	u	-5	0	14	6	15	5
O=C(c1ccc2c3n(nc2c1)-c1ccccc1CO3)N1CCCCC1	2	4	8	-84*	x	0	25	89*	26	95*

Source: PubChem BioAssay (several laboratories)
